Cycloheximide cs – counter-screen hit for Shiga toxin inhibitors, cycloheximide; cell reporter, cycloheximide protein synthesis inhibition counterscreen; AID 2314; max response, %; actives 12% (n = 300,000); in the data active = max response mostly above about 13%, no sharp cut-off; inactive = mostly below about 14%; note: read at 38.3 µM for the half of the compounds with a filed dose; 0% is about no effect
Pf growth 96h – P. falciparum growth inhibition at 96 hour, primary screen for plastid delayed-death inhibitors | P. falciparum luciferase reporter growth, 96 h | Potency, µM (series often up to 28.7 µM), for the others: at the top dose activity change, negative = inhibition, usual class: inhibitors | actives 6.9% (n = 320,000) | AID 504834; note: potency is the fitted concentration of half-maximal effect; % is set by controls: 0 for no effect and ±100 for the full control effect
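Parasite growth measured via integrated firefly luciferase reporter in P. falciparum. Infected erythrocytes at 2% hematocrit, 0.05% parasitemia final were treated 96 hours at 37 C under 5% CO2, and luminescence was read.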
Pf growth 48h – inhibits P. falciparum growth in the first generation, 48 h | Potency, µM (top dose mostly 28.7 µM), for the others: top-dose activity change, negative = inhibition, usual class: inhibitors | actives 5.9% (n = 310,000) | P. falciparum luciferase growth in erythrocytes, 48 h; note: potency is the fitted concentration of half-maximal effect; % is set by controls: 0 for no effect and ±100 for the full control effect
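Read-out is firefly luciferase luminescence from an integrated reporter in P. falciparum, so falling signal marks reduced parasite growth. Infected erythrocytes were at 2% hematocrit and 0.1% parasitemia (final) in Albumax-supplemented RPMI 1640.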
Sm TGR block – S. mansoni TGR enzyme inhibition; Q962Y6; Potency, µM (highest dose often 114 µM), inactives show at the top dose activity change, negative = inhibition, hits mostly inhibitors; actives 3% (n = 360,000); purified TGR, DTNB reduction, TNB absorbance 405 nm; note: potency is the fitted concentration of half-maximal effect; % is set by controls: 0 for no effect and ±100 for the full control effect; nearly all actives have a fitted effect of over 60% in size
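Kinetic colorimetric format: TGR-catalysed, NADPH-driven DTNB reduction monitored via TNB absorbance. Enzyme dispensed at 20 nM; compound exposure 15 min at room temperature before reaction start.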
NS1 inh – inhibitors of influenza NS1 protein function; AID 2326; Potency, µM (doses to about 46.1 µM), for the others: at the top dose activity, positive = more growth; actives 0.4% (n = 270,000); calls by dose curve; note: potency is the fitted concentration of half-maximal effect; actives are rising curves; nearly all actives have a fitted effect of over 50% in size
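OD600 was taken as the measure of yeast growth restored by compound in an NS1-expressing S. cerevisiae strain. Cells had been washed out of glucose medium and diluted 1:100 into galactose -URA medium, pH 6.0.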
Shiga toxin inh – Shiga toxin inhibition. Vero cells, Shiga toxin protein synthesis inhibition reporter. AID 2315. actives 9.2% (n = 290,000). inhibition, % at 38.7 µM; in the data active = inhibition mostly above about 28%, no sharp cut-off; inactive = mostly below about 43%; note: 0% is about no effect
* hit, by the source's call; i = inactive; u = inconclusive; x = no result given; [ ] = dose if it differs, or a comment. Shown are actives, neighbours in structure and some others; about 21% of the full set was active somewhere. Unless noted, calls come from the whole dose curve; as a rule, active = well fitted curve in the direction sought with a large enough effect; inconclusive = small, poorly fitted or top-dose-only effect, or another doubt; inactive = no such curve, though single readings can be large; an effect the other way counts as inactive or inconclusive.

SMILES	Cycloheximide cs	Pf growth 96h	Pf growth 48h	Sm TGR block	NS1 inh	Shiga toxin inh
CC(=O)c1ccc(NC(=O)CSc2ccc(-c3ccco3)nn2)cc1	20	u	6%	22µM*	-2%	-6
COc1ccc(N2CCN(C(=O)c3ccc(C(C)(C)C)cc3)CC2)cc1	-1	8%	x	-15%	-109%	3
COc1ccc(CCNC(=O)c2cc(=O)c3cc(C)ccc3o2)cc1OC	0	8%	-27%	12%	-3%	-5
CC1CCN(c2ccc(-c3cccc(NS(=O)(=O)c4cccs4)c3)nn2)CC1	x	x	x	-7%	x	x
CCN(CC)CCn1c2ccccc2c2n[nH]c(=S)nc21	-3	u	u	u	-7%	-9
Cc1noc(C)c1CSCC(=O)Nc1ccccc1N1CCCCC1	x	u	u	4%	x	x
COc1ccccc1NC(=O)CN1CCN(CC(=O)Nc2ccc(OCc3ccccc3)cc2)CC1	20*	-18%	u	-15%	-103%	18
CC(=O)c1cccc(NC(=O)CCc2nc3cccnc3n2Cc2cccs2)c1	x	x	x	-7%	x	x
CC1=Nc2ccccc2/C1=C\c1sc(Nc2ccc(C)cc2)nc1O	-1	6.6µM*	u	-1%	2%	14
Cc1ccc(C(=O)c2sc3c(c2N)c(=O)[nH]c(=O)n3CCc2ccccc2)cc1	0	9.3µM*	u	7%	24%	-14
COCCNC(=O)CCCC(=O)NCCOC	-4	-6%	0%	-2%	10%	9
CCCn1ccc2c(OCC(=O)Nc3cc(C)ccc3C)cccc2c1=O	x	x	x	-1%	x	x
Cc1noc(C)c1CSCC(=O)Nc1nc(-c2ccc(F)c(F)c2)cs1	x	u	10µM*	7%	x	x
COc1ccc(Nc2nc(Cl)nc(N3CCN(c4ccc(OC)cc4)CC3)n2)cc1	1	12µM*	u	4%	1%	8
Cc1ccc(-c2nnc(N(C)C(=O)c3cccnc3)s2)cn1	10	1%[5.75 µM]	32%	15%	-4%	16
COc1cccc(-c2cc(C(=O)Nc3cccnc3)c3ccccc3n2)c1	12	u	3.7µM*	3%	-24%	-9
CN(CC1CCN(CCc2cccc(C(F)(F)F)c2)CC1)C(=O)c1ccc(F)cc1	-3	13µM*	-14%	-4%	3%	-5
Cc1cccc(C(=O)OCC(=O)N(C)c2ccccc2)c1C	14*	15%	8%	10%	-26%	35*
CC(=O)NC1(C(=O)O)CCCC1	-3	31%	42%	-2%	7%	8
COc1ccc(C(=O)COC(=O)c2nn(C)cc2Cl)cc1	15*	215%	5%	0%	-9%	69*
Cn1ccsc1=NC(=O)c1ccc(S(=O)(=O)C(F)F)cc1	26*	15%	69%	2%	1%	69*
CCOc1ccc(C(C)NC(=O)c2cccnc2OCC)cc1OCC (centres undefined)	11	u	u	2%	x	38
Cc1cc(Br)ccc1NC(=O)CN1C(=O)C2C3CC(c4ccccc4)C(C3)C2C1=O (centres undefined)	14	u	u	-16%	14%	-7
O=C(N/N=C/c1c(O)n(CCc2ccccc2)c(=O)[nH]c1=O)c1ccncc1	-7	u	-8%	18µM*	-26%	-15
O=C(Nc1cccc(NC(=O)c2cccnc2)c1)c1cccnc1	-4	72%	8%	-4%	9%	-3
SMILES	Cycloheximide cs	Pf growth 96h	Pf growth 48h	Sm TGR block	NS1 inh	Shiga toxin inh
COC(=O)c1ccc(OC(=O)CS(=O)c2ccccc2[N+](=O)[O-])cc1 (centres undefined)	-1	-32%	34%	22µM*	-31%	2
COc1nc(Nc2ccc(C(C)C)cc2)nc(OC)n1	41*	-10%	1.2µM*	-8%	-12%	48*
CCOC(=O)CC1CCCCN1C(=O)c1cc(COc2cccc3cnccc23)on1 (centres undefined)	9	43%	-27%	1%	-22%	-5
Cc1cc(S(=O)(=O)N2CCOCC2)ccc1OCC(=O)NCCCn1ccnc1	-1	54%	-4%	1%	-3%	-6
Cc1nc([N+](=O)[O-])c(Br)n1CC(=O)c1ccccc1	10	x	u	4µM*	-49%	-16
Cc1ccc2nc(-c3ccc(NC(=O)CNC4CC4)cc3)sc2c1	42*	238%	241%	-2%	9%	95*
CCOC(=O)N1CCN(Cc2nc3cc([N+](=O)[O-])ccc3n2C)CC1	3	122%	-16%	-20%	1%	-12
COc1cc2cnc(-c3ccccc3)c(-c3ccc(C#N)cc3)c2cc1OC	x	u	2.3µM*	-25%	x	x
CCc1ccc(CNC(=O)c2ccc3c(Cl)c4c(nc3c2)CCCC4)cc1	x	x	x	8%	x	x
O=C(c1cc2ccccc2o1)N1CCCC1	13	147%	14%	16%	-6%	6
O=C1c2ccccc2C(=O)C1c1ccc2ccccc2n1	34*	u	208%	-4%	-12%[9.22 µM]	78*
COC(=O)c1ccc(CSc2nnc(CNC(=O)COc3ccc(Cl)cc3)o2)o1	-2	5.9µM*	-12%	-18%	-5%	-20
CCOc1ccc(NC(=O)C(Cc2ccccc2)NC(=O)C2CCCCC2)cc1 (centres undefined)	-3	124%	-6%	-19%	8%	-10
COc1ccc(NC(=O)c2cc(C)on2)cc1	56*	u	385%	1%	x	89*
CCc1ccc(NC(=O)C(CC)n2c(=O)c(-c3ccccc3NC(C)=O)nc3ccccc32)cc1 (centres undefined)	x	x	x	3%	x	x
Cc1cccc(NC(=O)c2ccc(OCc3c(C)noc3C)cc2)c1	x	u	-21%	2%	x	x
Oc1ccc(C2CNCc3sccc32)cc1O (centres undefined)	x	u	13µM*	35µM*	4%	x
Cc1ccc(-c2nc(-c3cccnc3)no2)cc1	48*	6%	5%	7%	-49%	90*
COc1ccc(C(=O)NCCCN2CCCC2=O)cc1	9	x	31%	4%	4%	12
CCCn1c(C)cc(C(=O)COc2ncnc3sccc23)c1C	44*	9%[5.75 µM]	54%	u	-8%	105*
COc1ccc(C(C(C(=O)c2ccco2)N2CCOCC2)N2CCOCC2)cc1 (centres undefined)	23*	-1%	16%	45µM*	-10%	23*
Cc1cccc(Nc2ncc(NC(=O)c3cccc(F)c3)c(Nc3cccc(C)c3)n2)c1	x	x	x	2%	x	x
COc1cccc(NC(=O)Cn2c(=O)n(-c3ccc(Cl)cc3)c(=O)c3oc4ccccc4c32)c1	x	x	x	50%	x	x
Cc1nnc2sc(SCc3cccc(Cl)c3)nn2c1=O	9	2.1µM*	5.9µM*	3%	x	-12
